Laboratory results published in PubChem BioAssay (Tox21).
Several values for one entry are separate records, joined by “and”; a condition that tells them apart may be missing. Equal entries are not always repeated. Records with an inconclusive call do not appear. Some compounds were tested as several samples or in several runs, with calls that do not always agree. Activity calls are given as the source filed them. Unless noted, calls come from the whole dose curve.

Tests used:
[1] = Nuclear factor erythroid 2-related factor 2/antioxidant responsive element (Nrf2/ARE) small molecule agonists: qHTS cell viability counter screen in human keratinocytes (AID 1919968; active = well fitted curve in the direction sought with a large enough effect in the repeat runs; an effect the other way counts as inactive or inconclusive; note: nearly all actives have a fitted effect of over 55% in size; note: potency is the fitted concentration of half-maximal effect)
Method in brief: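 KeratinoSens HaCaT cells, 1,500/well, preincubated 5 h, then exposed to compounds in DMSO for 23 h at 37 C/5% CO2. Viability read as CellTiter-Fluor fluorescence after 1 h, in the same wells as the ARE-luciferase read.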

[2] = Nuclear factor erythroid 2-related factor 2/antioxidant responsive element (Nrf2/ARE) small molecule agonists: luciferase reporter gene qHTS assay in human keratinocytes (AID 1919969); note: nearly all actives have a fitted effect of over 35% in size
[3] = biological target: Gonadotropin-releasing hormone receptor (Homo sapiens) (UniProt P30968); assay: Human gonadotropin-releasing hormone receptor (GnRHR) small molecule agonists, calcium flux assay in GnRHR-HEK293 cells (AID 1920063); note: nearly all actives have a fitted effect of over 35% in size
Method in brief: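 HEK293 cells stably expressing human GnRHR were dye-loaded for 1 h at 37 C. Compound was added in agonist mode and fluorescence (Ex/Em 480/540) recorded kinetically for 3 min. Fifteen concentrations, triplicates.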

[4] = biological target: KiSS-1 receptor (Homo sapiens) (UniProt Q969F8); assay: Human kisspeptin (KISS1R) small molecule agonists, calcium flux assay in KISS1R-HEK293 cells (AID 1920064; active = well fitted curve in the direction sought with a large enough effect in the repeat runs; an effect the other way counts as inactive or inconclusive)
Method in brief: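 HEK293 cells stably expressing human KISS1R were loaded with calcium dye for 1 h at 37 C, then given compound; fluorescence (Ex/Em 480/540) was read kinetically for 3 min. Fifteen concentrations, triplicate.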

[5] = G protein-coupled receptor (GPCR) small molecule agonists, calcium flux assay: HEK293 wild type cell line counter screen (AID 1920065)
Method in brief: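 Wild-type HEK293 cells plated 18 h, loaded with calcium dye 1 h at 37 C, then compounds added in agonist mode (ATP as positive control). Kinetic fluorescence Ex/Em 480/540 recorded 3 min at 1 sec intervals; 15 concentrations, triplicate.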

[6] = p53 small molecule agonists, cell-based qHTS assay with human liver microsomes (AID 1963577);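 note: p53 response element beta-lactamase reporter cells with liver microsomes plus NADPH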
Method in brief: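 Reporter activation was measured by LiveBLAzer fluorescence intensity in p53RE-bla cells, which had been exposed to compounds for 16 h at 37 C alongside 0.5 mg/mL human liver microsomes and 0.5 mg/mL NADPH (final concentrations).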

[7] = p53 small molecule agonists, cell-based qHTS assay with rat liver microsomes (AID 1963578)
Method in brief: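 Compound in DMSO added to p53RE-bla cells 5 h post-plating; rat microsomes/NADPH 0.5 mg/mL final; 16 h, 37 C; LiveBLAzer 2 h RT.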

[8] = p53 small molecule agonists, cell-based qHTS assay with human liver microsomes: qHTS cell viability counter screen (AID 1963579); note: nearly all actives have a fitted effect of over 45% in size
Method in brief: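 HLM-supplemented (0.5 mg/mL final) and NADPH-supplemented (0.5 mg/mL final) p53RE-bla cultures, 4,000 cells per well, were dosed with compounds in DMSO for 16 h at 37 C; luminescent ATP detection (CellTiter-Glo, 30 min, room temperature) quantified surviving cells.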

[9] = p53 small molecule agonists, cell-based qHTS assay with rat liver microsomes: qHTS cell viability counter screen (AID 1963580); note: nearly all actives have a fitted effect of over 45% in size
Method in brief: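 Intracellular ATP, by CellTiter-Glo luminescence, defines viability. HCT-116 p53RE-bla cells, 4,000 per well, were compound-treated in the presence of rat liver microsomes and NADPH for 16 h at 37 C.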

[10] = p53 small molecule agonists, cell-based qHTS assay: qHTS cell viability counter screen (AID 1963581); note: nearly all actives have a fitted effect of over 45% in size
Method in brief: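 p53RE-bla HCT-116 cells, compounds added 5 h after plating and incubated 16 h at 37 C. Cytotoxicity measured in the same wells as intracellular ATP by CellTiter-Glo luminescence after 30 min at room temperature.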

[11] = p53 small molecule agonists, cell-based qHTS assay (AID 1963582; active = well fitted activation curve with a large enough effect in the signal ratio in the repeat runs, not every such curve was filed as active; the % refers to the signal ratio)
Method in brief: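 p53RE-bla reporter cells, compounds added in DMSO after 5 h plating, incubated 16 h at 37 C. Beta-lactamase read via 2 h room-temperature LiveBLAzer B/G FRET substrate, fluorescence intensity.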

[12] = biological target: 5-hydroxytryptamine receptor 2A (Homo sapiens) (UniProt P28223); assay: 5-hydroxytryptamine receptor 2A (HTR2A) small molecule antagonists, cell-based qHTS assay (AID 1963586); note: nearly all actives have a fitted effect of over 45% in size; note: potency is the fitted concentration of half-maximal effect
Method in brief: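 Antagonist-mode intracellular calcium assay: DOI (4 nM) added after 5 min compound pre-incubation at room temperature to dye-loaded HTR2A-CHO cells. Fluorescence followed for 3 min, sampled every second.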

[13] = biological target: 5-hydroxytryptamine receptor 2A (Homo sapiens) (UniProt P28223); assay: 5-hydroxytryptamine receptor 2A (HTR2A) small molecule agonists, cell-based qHTS assay (AID 1963587); note: nearly all actives have a fitted effect of over 30% in size
Method in brief: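 Kinetic calcium-flux fluorescence (2 min, 1 sec intervals) after compound addition in agonist mode. HTR2A-CHO cells were cultured 18 h, then dye-loaded 1 h at 37 C.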

[14] = biological target: Muscarinic acetylcholine receptor M1 (Homo sapiens) (UniProt P11229); assay: Cholinergic receptor muscarinic 1 (CHRM1) small molecule antagonists, cell-based qHTS assay (AID 1963588); note: nearly all actives have a fitted effect of over 40% in size; note: potency is the fitted concentration of half-maximal effect
Method in brief: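 CHRM1-CHO calcium-flux assay, antagonist mode. Cells were seeded 18 h, dye-loaded 1 h at 37 C and given compound for 5 min at RT, then acetylcholine was added at 50nM. FDSS fluorescence was read 3 min; 15 concentrations, three runs.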

[15] = biological target: Muscarinic acetylcholine receptor M1 (Homo sapiens) (UniProt P11229); assay: Cholinergic receptor muscarinic 1 (CHRM1) small molecule agonists, cell-based qHTS assay (AID 1963589); note: nearly all actives have a fitted effect of over 35% in size
Method in brief: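 CHO cells stably expressing human CHRM1 were loaded with calcium dye for 1 h at 37 C, then compound was added in agonist mode. Intracellular calcium fluorescence was followed kinetically at 1 s intervals. Fifteen concentrations were tested in three independent runs.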

[16] = cAMP Responsive Elements (CRE) small molecule agonists, cell-based qHTS assay (AID 1963590)
Method in brief: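 CRE-bla HEK 293T cells, 2,000/well in DMEM with 10% dialyzed FBS and 25 mM HEPES, pre-incubated 18 h at 37 C, then exposed to compound 3 h at 37 C. Beta-lactamase reporter read with LiveBLAzer B/G FRET substrate after 2 h at room temperature.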

[17] = cAMP Responsive Elements (CRE) small molecule antagonists, cell-based qHTS assay (AID 1963591; active = well fitted inhibition curve with a large enough effect in the signal ratio in the repeat runs, not every such curve was filed as active; the % refers to the signal ratio)
Method in brief: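 CRE-bla HEK293T cells plated 18 h, then given compound plus NKH477 at 0.25 uM final for 3 h at 37C. Beta-lactamase reporter read with LiveBLAzer B/G FRET substrate after 2 h at room temperature.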

[18] = biological target: Beta-2 adrenergic receptor (Homo sapiens) (UniProt P07550); assay: Adrenergic beta2 receptor (ADRB2) small molecule antagonists, cell-based qHTS assay (AID 1963592); note: series mostly up to about 92 µM; nearly all actives have a fitted effect of over 50% in size
Method in brief: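 Cells (CHO, stable ADRB2 overexpression) incubated 18-20hr at 37C; compounds added from DMSO; agonist mix (1nM isoproterenol, 100uM IBMX, 25uM Ro-20-1724) added; 0.5hr RT; d2-cAMP and anti-cAMP-cryptate added; 1hr RT; 665/615 nm read.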

[19] = biological target: Beta-2 adrenergic receptor (Homo sapiens) (UniProt P07550); assay: Adrenergic beta2 receptor (ADRB2) small molecule agonists, cell-based qHTS assay (AID 1963593);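 note: CHO cells stably overexpressing human ADRB2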
Method in brief: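 CHO cells stably over-expressing ADRB2 were plated overnight at 37C, then dosed with compounds plus a stimulation mix containing 100uM IBMX and 25uM Ro-20-1724 for 0.5hr at room temperature. cAMP was measured by HTRF competition, 1hr.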

[20] = biological target: D(2) dopamine receptor (Homo sapiens) (UniProt P14416); assay: Dopamine D2 receptor (DRD2) small molecule agonists, cell-based qHTS assay (AID 1963594); note: nearly all actives have a fitted effect of over 35% in size
Method in brief: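 cAMP accumulation in DRD2-HEK293 cells measured by HTRF after 1 h detection; compounds added 10 min before NKH477 (200nM […]) forskolin-analogue stimulation, 30 min at room temperature, with Ro20-1724 present at 0.1 mM final.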

Measured: Potency

5-hydroxytryptamine receptor 2A (Homo sapiens), sequence (P28223 whole entry, looked up): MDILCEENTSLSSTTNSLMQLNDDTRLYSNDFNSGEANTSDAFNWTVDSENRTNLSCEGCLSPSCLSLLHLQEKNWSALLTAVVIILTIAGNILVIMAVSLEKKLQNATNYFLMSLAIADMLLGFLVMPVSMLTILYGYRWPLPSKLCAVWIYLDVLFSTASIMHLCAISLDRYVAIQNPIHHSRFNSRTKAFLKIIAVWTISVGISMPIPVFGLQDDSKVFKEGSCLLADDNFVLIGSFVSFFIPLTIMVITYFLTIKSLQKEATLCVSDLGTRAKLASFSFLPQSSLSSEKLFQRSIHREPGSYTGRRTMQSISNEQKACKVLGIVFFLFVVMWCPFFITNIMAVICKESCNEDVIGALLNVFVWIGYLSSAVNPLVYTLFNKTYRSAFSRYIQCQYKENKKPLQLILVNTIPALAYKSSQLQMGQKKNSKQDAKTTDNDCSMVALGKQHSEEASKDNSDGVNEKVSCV
D(2) dopamine receptor (Homo sapiens), sequence (P14416 whole entry, looked up): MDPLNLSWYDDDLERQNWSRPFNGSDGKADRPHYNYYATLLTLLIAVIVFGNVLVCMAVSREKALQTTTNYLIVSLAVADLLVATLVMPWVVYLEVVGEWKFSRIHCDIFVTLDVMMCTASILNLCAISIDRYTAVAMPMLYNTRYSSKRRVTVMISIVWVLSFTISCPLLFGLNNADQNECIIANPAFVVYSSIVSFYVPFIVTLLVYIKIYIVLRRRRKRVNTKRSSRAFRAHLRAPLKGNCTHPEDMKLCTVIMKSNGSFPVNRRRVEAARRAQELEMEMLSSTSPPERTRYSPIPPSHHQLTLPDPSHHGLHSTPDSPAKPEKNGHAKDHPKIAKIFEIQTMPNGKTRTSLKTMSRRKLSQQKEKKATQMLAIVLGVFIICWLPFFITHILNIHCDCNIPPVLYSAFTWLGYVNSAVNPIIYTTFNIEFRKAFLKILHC
KiSS-1 receptor (Homo sapiens), sequence (Q969F8 whole entry, looked up): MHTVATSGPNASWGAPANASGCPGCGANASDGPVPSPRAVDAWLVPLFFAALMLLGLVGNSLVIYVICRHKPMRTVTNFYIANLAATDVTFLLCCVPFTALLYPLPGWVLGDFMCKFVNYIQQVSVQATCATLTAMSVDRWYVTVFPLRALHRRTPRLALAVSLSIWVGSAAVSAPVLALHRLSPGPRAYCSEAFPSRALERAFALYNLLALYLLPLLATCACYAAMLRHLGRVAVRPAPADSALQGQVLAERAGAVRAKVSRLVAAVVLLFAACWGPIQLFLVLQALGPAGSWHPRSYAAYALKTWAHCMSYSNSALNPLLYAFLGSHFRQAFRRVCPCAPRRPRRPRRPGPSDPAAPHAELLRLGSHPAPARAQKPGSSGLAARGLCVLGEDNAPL
Muscarinic acetylcholine receptor M1 (Homo sapiens), sequence (P11229 whole entry, looked up): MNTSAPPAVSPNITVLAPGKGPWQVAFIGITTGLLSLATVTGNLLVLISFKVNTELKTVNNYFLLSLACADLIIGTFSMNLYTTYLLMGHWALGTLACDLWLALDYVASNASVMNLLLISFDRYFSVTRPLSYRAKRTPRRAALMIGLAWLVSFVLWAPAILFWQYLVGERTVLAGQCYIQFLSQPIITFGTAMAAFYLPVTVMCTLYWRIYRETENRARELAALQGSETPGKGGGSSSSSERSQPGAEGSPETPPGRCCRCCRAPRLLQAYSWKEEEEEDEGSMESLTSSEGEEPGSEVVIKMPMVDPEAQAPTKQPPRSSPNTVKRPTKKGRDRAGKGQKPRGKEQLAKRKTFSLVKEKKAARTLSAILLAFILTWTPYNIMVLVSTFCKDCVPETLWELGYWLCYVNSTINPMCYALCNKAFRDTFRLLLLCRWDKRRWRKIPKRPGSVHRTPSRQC
Gonadotropin-releasing hormone receptor (Homo sapiens), sequence (P30968 whole entry, looked up): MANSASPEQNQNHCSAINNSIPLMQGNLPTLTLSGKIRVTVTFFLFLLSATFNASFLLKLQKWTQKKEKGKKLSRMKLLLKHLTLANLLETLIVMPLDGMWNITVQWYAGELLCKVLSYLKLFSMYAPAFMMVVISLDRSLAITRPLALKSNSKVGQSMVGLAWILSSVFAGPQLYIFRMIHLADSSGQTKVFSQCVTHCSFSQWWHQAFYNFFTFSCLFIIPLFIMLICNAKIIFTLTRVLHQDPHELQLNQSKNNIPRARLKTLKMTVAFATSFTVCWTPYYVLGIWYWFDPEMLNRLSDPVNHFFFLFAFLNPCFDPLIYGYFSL
Beta-2 adrenergic receptor (Homo sapiens), sequence (P07550 whole entry, looked up): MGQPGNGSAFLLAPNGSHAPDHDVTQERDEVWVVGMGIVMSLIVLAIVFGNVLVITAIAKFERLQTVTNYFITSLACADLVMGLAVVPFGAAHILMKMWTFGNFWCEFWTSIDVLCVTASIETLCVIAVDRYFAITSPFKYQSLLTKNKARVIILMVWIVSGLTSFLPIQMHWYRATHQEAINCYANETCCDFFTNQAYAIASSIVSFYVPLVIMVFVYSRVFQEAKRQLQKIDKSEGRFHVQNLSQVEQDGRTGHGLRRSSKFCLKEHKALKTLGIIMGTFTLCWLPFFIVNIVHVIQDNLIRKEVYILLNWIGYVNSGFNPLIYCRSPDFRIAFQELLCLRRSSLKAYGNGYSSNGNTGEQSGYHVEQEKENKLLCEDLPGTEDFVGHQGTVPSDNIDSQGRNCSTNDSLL

C1C[C@@H]2[C@H]3CC[C@H](C3)[C@@H]2C1
inactive: [1] | [2] | [3] | [4] | [5] | [6] | [7] | [8] | [9] | [10] | [11] | [12] | [13] | [14] | [15] | [16] | [17] | [18] | [19] | [20]

Cc1ccc(N(C)C)cc1
inactive: [1] | [2] | [3] | [4] | [5] | [6] | [7] | [8] | [9] | [10] | [11] | [13] | [14] | [15] | [16] | [17] | [18] | [19] | [20]
inactive and 133 nM (active): [12]

Cc1cc(C)c(S(=O)(=O)O)cc1N=Nc1cc(S(=O)(=O)O)c2ccccc2c1O
inactive: [2] | [3] | [4] | [5] | [6] | [7] | [8] | [9] | [10] | [11] | [12] | [13] | [14] | [15] | [16] | [17] | [18]
active: [1] 30.6 µM

CN(C)CCOC(c1ccc(Cl)cc1)c1ccccn1 (stereo not drawn)
inactive: [1] | [2] | [3] | [4] | [5] | [6] | [7] | [8] | [9] | [10] | [11] | [12] | [13] | [15] | [16] | [17] | [18] | [19] | [20]
active: [14] 4.6 µM

CC(O)CNCC(C)O (stereo not drawn)
inactive: [1] | [2] | [3] | [4] | [5] | [6] | [7] | [8] | [9] | [10] | [11] | [12] | [13] | [14] | [15] | [16] | [17] | [18] | [19] | [20]

CCOC(=O)CN1CCCC1=O
inactive: [1] | [2] | [3] | [4] | [5] | [6] | [7] | [8] | [9] | [10] | [11] | [12] | [13] | [14] | [15] | [16] | [17] | [18] | [19] | [20]

CCCCN(CCO)CCO
inactive: [1] | [2] | [3] | [4] | [5] | [6] | [7] | [8] | [9] | [10] | [11] | [12] | [13] | [14] | [15] | [16] | [17] | [18] | [19] | [20]
